Assay outcomes: PubChem, several laboratories
CYP2C9 act – CYP2C9 (human) activation; P11712; 96,000 tested, 1.4% active; AID 1024; activation factor at 5 µM; recombinant CYP2C9, luciferin-H conversion, luminescence; stronger effect = higher value; factor 1 = untreated enzyme, 0 = blocked;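 active means activation factor of 2 or more for CYP2C9 at a 5 µM dose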
Target sequence (P11712 whole entry, looked up): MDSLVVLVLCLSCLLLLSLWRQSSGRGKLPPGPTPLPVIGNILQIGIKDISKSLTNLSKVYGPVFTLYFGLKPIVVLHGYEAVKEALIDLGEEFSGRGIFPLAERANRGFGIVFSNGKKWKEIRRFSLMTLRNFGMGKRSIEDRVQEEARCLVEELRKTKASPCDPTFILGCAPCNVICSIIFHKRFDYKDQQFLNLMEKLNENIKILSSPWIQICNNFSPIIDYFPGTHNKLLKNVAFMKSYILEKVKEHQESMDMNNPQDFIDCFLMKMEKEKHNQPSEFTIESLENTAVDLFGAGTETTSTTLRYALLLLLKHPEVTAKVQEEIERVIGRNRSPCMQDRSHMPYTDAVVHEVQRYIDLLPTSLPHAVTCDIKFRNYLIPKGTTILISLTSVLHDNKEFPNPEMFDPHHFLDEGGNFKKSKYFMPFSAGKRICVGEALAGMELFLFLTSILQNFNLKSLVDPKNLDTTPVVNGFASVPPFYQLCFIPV
CYP2C9 inh – blocks human cytochrome P450 2C9. CYP2C9 Supersomes, luciferin-H conversion, luminescence. P11712. 96,000 tested, 20% active. inhibition, % at 5 µM. AID 777;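 active means blocking of liver enzyme CYP2C9 beyond about 50% at 5 µM, limit read from the data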
CYP2C19 act – increases human CYP2C19 enzyme activity. recombinant CYP2C19, luciferin-H EGE luminescence; stronger effect = higher value; 0 = fully inhibited enzyme, 1 = untreated enzyme. activation factor at 5 µM. 96,000 tested, under 10 active. AID 1025;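 active means activation factor of at least 2 at 5 µM in the primary screen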
sEH inhibitor – soluble epoxide hydrolase (human) inhibition; recombinant human sEH enzymatic activity assay; AID 707; 91,000 tested, 0.34% active; inhibition, % at 2 µM; P34913; in the data active means inhibition above about 80%
CYP2C19 inhib – blocks human cytochrome P450 2C19; P33261; CYP2C19 Supersomes, luciferin-H EGE luminescence, 30 min; inhibition, % at 5 µM; 96,000 tested, 21% active; AID 778;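 active means CYP2C19 inhibition above a set limit at 5 µM in the primary screen, cut at about 50% in these data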
sEH activator – increases human soluble epoxide hydrolase activity; P34913; purified human sEH enzymatic activity, activator screen; activation, % at 2 µM; 91,000 tested, 0.04% active; AID 717; in the data active means activation above about 37%
Of the large screens only hits and unclear results are named; the others gave an inactive call. A selection: hits, their analogues and other compounds. The true share with any hit is near 27%.

CC1CCCCN1CCNS(=O)(=O)c1ccc2c(c1)oc(=O)n2C (stereo unspecified)	none
COc1ccc(NC(=O)C(c2ccc(OC)cc2)N(C)C(=O)c2cnccn2)cc1 (stereo unspecified)	none (no result: sEH inhibitor, sEH activator)
COC(=O)c1nc2nc(C)cc(=O)n2[nH]1	none
Cc1ccc(-c2csc3nnc(SCC(=O)NCc4ccc5c(c4)OCO5)n23)cc1	none
COCCNC(=O)c1c(N)n(CCC2=CCCCC2)c2nc3ccccc3nc12	CYP2C9 inh 96, CYP2C19 inhib 92
CN(C)c1ccc(/C=C/c2ccncc2)cc1	CYP2C9 inh 78, CYP2C19 inhib 98
Cc1ccc(C(=O)NCCNc2ccc(Cl)cc2[N+](=O)[O-])o1	CYP2C9 inh 55
Cc1cc(C)n2nc[n+](C)c2n1	none
O=C(CSCc1ccc(Cl)cc1)N/N=C/c1ccc(Cl)cc1Cl	sEH inhibitor 80.4
Cc1ccc(C(=O)c2c(C)oc3c2C(=O)C(=O)c2ccccc2-3)cc1	CYP2C9 inh 56.3, CYP2C19 inhib 62.8
COc1ccc(N2C(=O)CN=C2Nc2nc(C)cc(C)n2)cc1OC	none
O=C1C=C(NCc2ccco2)CC(c2ccc(Cl)cc2)C1 (stereo unspecified)	CYP2C19 inhib 62
Cc1ccc(S(=O)(=O)N2CCN(CC(=O)NC3CCCc4ccccc43)CC2)cc1C (stereo unspecified)	CYP2C19 inhib 70
COc1ccc(-n2nc(C(=O)Nc3ccc(OC)c(OC)c3)c3c4ccccc4n(C)c3c2=O)cc1	none
Cc1ccc(C)c(CSc2nnc([C@@H](N)C(C)C)o2)c1	CYP2C19 inhib 100
Cc1ccc(S(=O)(=O)Nc2ccnc3ccccc23)cc1	none
COC(=O)Cn1cnc2c(nnn2-c2ccc(C)cc2)c1=O	none
CC(=O)Nc1ccc(S(=O)(=O)n2cnc3cc(C)c(C)cc32)cc1	CYP2C9 inh 78, CYP2C19 inhib 100
COc1ccccc1N(CN1CCCC1=O)C(=O)c1ccccc1F	none (no result: sEH inhibitor, sEH activator)
O=S(=O)(NCCc1ccccc1)c1cccc(S(=O)(=O)N2CCOCC2)c1	CYP2C9 inh 61, CYP2C19 inhib 89
O=C(NNS(=O)(=O)c1ccc2ccccc2c1)C1CCN(Cc2ccccc2)CC1	none
Cc1cc(OCCOc2cccc3cccnc23)cc(C)c1Cl	CYP2C9 act 2.2
O=C(Nc1ccc(Cl)cc1)c1ccc(-n2cccn2)c([N+](=O)[O-])c1	none
CCCOc1cc(C)c(Cl)cc1S(=O)(=O)N(CC)CC	none (no result: CYP2C9 act, CYP2C9 inh, CYP2C19 act, CYP2C19 inhib)
COCCN1C=C(C(=O)OC)C(c2ccc3c(c2)OCO3)C(C(=O)OC)=C1	CYP2C9 inh 70, CYP2C19 inhib 74 (no result: sEH inhibitor, sEH activator)
CCCSc1nc(SCC(=O)NCc2ccccc2)c2c3c(sc2n1)COC(C)(CC)C3 (stereo unspecified)	none (no result: sEH inhibitor, sEH activator)
OC(c1ccccc1)c1nc2ccccc2s1 (stereo unspecified)	CYP2C19 inhib 65
CCCCc1ccc(NC(=O)CSCc2cc(=O)[nH][nH]2)cc1	none
O=C(O)CCc1ccc(-c2ccccc2)n1CC(=O)O	none
O=C(NC1=NCCS1)c1ccc(Br)s1	none
CCOC(=O)CNC(=O)Nc1ccccc1C(=O)OC	none
O=C(c1ccco1)N1CCN(C(c2cccs2)c2nnnn2C2CCCC2)CC1 (stereo unspecified)	CYP2C9 inh 68, CYP2C19 inhib 55
COc1ccccc1C1Nc2cccc3cccc(c23)N1	CYP2C19 inhib 70.5
CCN(CC)S(=O)(=O)c1ccc2c(c1)nc(CCC(=O)OCC(=O)N1CCc3ccccc31)n2C	none
COc1cccc(C(=O)N/N=C2\SCC(=O)N2Cc2ccc3c(c2)OCO3)c1	CYP2C9 inh 88
OCCN(Cc1ccccc1)Cc1ccccc1F	CYP2C19 inhib 77
Cn1c(=O)c2c(n(Cc3ccccc3)c1=O)NC(=O)C2CC(=O)NCc1cccc(Cl)c1 (stereo unspecified)	none
COC(=O)CSc1nc(N)c(C#N)c(-c2ccco2)c1C#N	none
COc1ccccc1C(c1nnnn1C(C)(C)C)N1CCCCCC1 (stereo unspecified)	CYP2C9 inh 77, CYP2C19 inhib 52
Cc1cc(C)c(S(=O)(=O)N2CCCCC2)cc1N(C)S(=O)(=O)c1ccc(Cl)cc1	CYP2C9 inh 70.7
O=C(Nc1nnc(CCN2CCOCC2)s1)C1CCCCC1	none (no result: sEH inhibitor, sEH activator)
